Test systems include NCI-H23 lung; NCI-H226 lung; NCI-H322M lung; HOP-62 NSCLC; NCI-H460 lung; HOP-92 NSCLC; NCI-H522 lung; A549/ATCC NSCLC; 786-0 renal; COLO 205 colon.
What all share (test): NCI-60 one-dose screen, 48 h (100 = growth as untreated, 0 = no growth, -100 = all killed)

Among the data in PubChem BioAssay (NCI) are growth values, retold here.

Values joined by “and” are separate entries in the source; they are usually repeats but may differ in a detail not shown here. Identical values can stand only once. About 83,000 compounds went through this panel and 20% of them were active in at least one assay; those are over-represented in the sample as a whole.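 Single-concentration screen, 48 h exposure, 96-well plates. Endpoint: percent growth. Below 10 = active.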 Active and inactive are the calls of the source.

`CN(C)c1ccc2nc3ccc(N)cc3[n+](-c3ccccc3)c2c1`: the growth with NCI-H23 lung (10 µM unless noted) was 10.4% (inactive) and 20.6% (inactive); with NCI-H226 lung (10 µM unless noted), 54.7% (inactive) and 72.4% (inactive); in the assay on NCI-H322M lung (10 µM unless noted), 66.1% (inactive) and 40.3% (inactive); with HOP-62 NSCLC (10 µM unless noted) it was 12.6% (inactive) and 42.7% (inactive); in the assay on NCI-H460 lung (10 µM unless noted) it was 9.65% (active) and 9.63% (active); with HOP-92 NSCLC (10 µM unless noted) it was -3.42% (active) and 38.1% (inactive). Besides, the growth is 14.1% (inactive) in the assay on NCI-H522 lung (10 µM unless noted); 62.1% (inactive) and -27.6% (active) in the assay with A549/ATCC NSCLC (10 µM unless noted); 56.3% (inactive) and 38.7% (inactive) in the assay on 786-0 renal (10 µM unless noted); -62.8% (active) and -12.6% (active) in the assay with COLO 205 colon (10 µM unless noted).
As to `O=[N+]([O-])c1ccccc1N(S(=O)(=O)c1ccccc1)S(=O)(=O)c1ccccc1`, the growth with NCI-H23 lung (10 µM unless noted) was 106% (inactive) and 95.9% (inactive); with NCI-H226 lung (10 µM unless noted), 113% (inactive) and 91.2% (inactive); in the assay with NCI-H322M lung (10 µM unless noted) it was 90% (inactive) and 95% (inactive); in the assay with HOP-62 NSCLC (10 µM unless noted), 118% (inactive) and 119% (inactive); in the assay with NCI-H460 lung (10 µM unless noted) it was 108% (inactive) and 114% (inactive); with HOP-92 NSCLC (10 µM unless noted) it was 92.8% (inactive) and 101% (inactive). Moreover, the growth was 94.7% (inactive) and 87.3% (inactive) with NCI-H522 lung (10 µM unless noted); 91.3% (inactive) and 80.2% (inactive) with A549/ATCC NSCLC (10 µM unless noted); 109% (inactive) in the assay on 786-0 renal (10 µM unless noted); 129% (inactive) and 117% (inactive) in the assay on COLO 205 colon (10 µM unless noted).
`CCOc1ccc2cc(-c3nn(CC4CCN(C)CC4)c4ncnc(N)c34)ccc2c1`: the growth with NCI-H23 lung (10 µM unless noted) was 74.2% (inactive) and 63.5% (inactive); in the assay with NCI-H226 lung (10 µM unless noted), 83.6% (inactive) and 67.7% (inactive); in the assay with NCI-H322M lung (10 µM unless noted) it was 92.7% (inactive) and 87.4% (inactive); with HOP-62 NSCLC (10 µM unless noted), 83.8% (inactive) and 77.2% (inactive); in the assay with NCI-H460 lung (10 µM unless noted) it was 96.1% (inactive) and 69.6% (inactive); with HOP-92 NSCLC (10 µM unless noted), 69.1% (inactive) and 48.8% (inactive). Further, the growth is 87% (inactive) and 42.3% (inactive) in the assay on NCI-H522 lung (10 µM unless noted); 78.3% (inactive) and 60.1% (inactive) with A549/ATCC NSCLC (10 µM unless noted); 80.1% (inactive) and 55.8% (inactive) in the assay with 786-0 renal (10 µM unless noted); 89.7% (inactive) and 39.6% (inactive) in the assay on COLO 205 colon (10 µM unless noted).
On to `O=C(N/N=C/c1ccccc1)N/N=C/c1ccccc1`, for which the growth was 118% (inactive) and 101% (inactive) in the assay with NCI-H23 lung (10 µM unless noted); 106% (inactive) and 78.9% (inactive) in the assay with NCI-H226 lung (10 µM unless noted); 103% (inactive) and 116% (inactive) in the assay on NCI-H322M lung (10 µM unless noted); 104% (inactive) and 117% (inactive) with HOP-62 NSCLC (10 µM unless noted); 118% (inactive) and 95.1% (inactive) in the assay with NCI-H460 lung (10 µM unless noted); 100% (inactive) and 90.3% (inactive) with HOP-92 NSCLC (10 µM unless noted). The growth in the assay with NCI-H522 lung (10 µM unless noted) is 99.5% (inactive) and 106% (inactive); with A549/ATCC NSCLC (10 µM unless noted), 102% (inactive) and 104% (inactive); in the assay on 786-0 renal (10 µM unless noted), 118% (inactive) and 116% (inactive); with COLO 205 colon (10 µM unless noted), 109% (inactive) and 129% (inactive).
For `O=C(O)c1sccc1O`, the growth in the assay with NCI-H23 lung (10 µM) is 80.1% (inactive); with NCI-H23 lung (100 µM), 37.2% (inactive); in the assay on NCI-H226 lung (10 µM), 89.2% (inactive); in the assay on NCI-H226 lung (100 µM), 74.1% (inactive); in the assay on NCI-H322M lung (10 µM) it was 87.5% (inactive); in the assay with NCI-H322M lung (100 µM), 50.9% (inactive). The growth in the assay with HOP-62 NSCLC (10 µM) is 102% (inactive); in the assay with HOP-62 NSCLC (100 µM) it was 34.1% (inactive); in the assay on NCI-H460 lung (10 µM), 91.2% (inactive); in the assay on NCI-H460 lung (100 µM) it was 30.1% (inactive); in the assay on HOP-92 NSCLC (10 µM), 66.9% (inactive); with HOP-92 NSCLC (100 µM), 26.9% (inactive). Moreover, the growth in the assay on NCI-H522 lung (10 µM) was 64.5% (inactive); in the assay with NCI-H522 lung (100 µM), -32.6% (active); in the assay with A549/ATCC NSCLC (10 µM), 82.5% (inactive); in the assay with A549/ATCC NSCLC (100 µM), 38.8% (inactive); in the assay on 786-0 renal (10 µM), 99.1% (inactive); in the assay with 786-0 renal (100 µM), 47.6% (inactive). The growth in the assay with COLO 205 colon (10 µM) is 111% (inactive); with COLO 205 colon (100 µM) it was 84.6% (inactive).
For `CN(C)c1ccc(C(Cc2ccc3ccccc3n2)Cc2ccc3ccccc3n2)cc1`, the growth is 38.6% (inactive) and 65.5% (inactive) in the assay with NCI-H23 lung (10 µM unless noted); 61.4% (inactive) and 71.9% (inactive) with NCI-H226 lung (10 µM unless noted); 66.9% (inactive) and 86% (inactive) with NCI-H322M lung (10 µM unless noted); 70.9% (inactive) and 84.4% (inactive) in the assay on HOP-62 NSCLC (10 µM unless noted); 26.5% (inactive) and 73.7% (inactive) with NCI-H460 lung (10 µM unless noted); -4.12% (active) and 50.7% (inactive) with HOP-92 NSCLC (10 µM unless noted). The growth with NCI-H522 lung (10 µM unless noted) was 45.3% (inactive) and 90.3% (inactive); in the assay on A549/ATCC NSCLC (10 µM unless noted), 45% (inactive) and 91.1% (inactive); in the assay with 786-0 renal (10 µM unless noted) it was 31.4% (inactive) and 90.9% (inactive); with COLO 205 colon (10 µM unless noted), 43.5% (inactive).
Take `Clc1ccc(NC(Nc2ccc(Cl)cc2)C(Cl)(Cl)Cl)cc1`: the growth is 78.1% (inactive) and 96.5% (inactive) in the assay on NCI-H23 lung (10 µM unless noted); 107% (inactive) and 96.8% (inactive) in the assay on NCI-H226 lung (10 µM unless noted); 81.4% (inactive) and 104% (inactive) in the assay with NCI-H322M lung (10 µM unless noted); 61.3% (inactive) and 86.3% (inactive) with HOP-62 NSCLC (10 µM unless noted); 93.9% (inactive) and 105% (inactive) in the assay with NCI-H460 lung (10 µM unless noted); 105% (inactive) with HOP-92 NSCLC (10 µM unless noted). Also, the growth was 71.2% (inactive) and 72.1% (inactive) in the assay with NCI-H522 lung (10 µM unless noted); 80.9% (inactive) and 92.3% (inactive) with A549/ATCC NSCLC (10 µM unless noted); 68.5% (inactive) and 93.6% (inactive) in the assay with 786-0 renal (10 µM unless noted); 129% (inactive) and 101% (inactive) in the assay on COLO 205 colon (10 µM unless noted).
With `Cc1ccc(S(=O)(=O)Nc2nc3ccccc3nc2Nc2ccc3nsnc3c2)cc1`, the growth was 48.7% (inactive) and 37.8% (inactive) with NCI-H23 lung (10 µM unless noted); 72.9% (inactive) and 72.7% (inactive) with NCI-H226 lung (10 µM unless noted); 58.5% (inactive) and 50.6% (inactive) in the assay on NCI-H322M lung (10 µM unless noted); 48.5% (inactive) and 84.9% (inactive) in the assay with HOP-62 NSCLC (10 µM unless noted); 32.1% (inactive) and 29.2% (inactive) in the assay on NCI-H460 lung (10 µM unless noted); 6.25% (active) in the assay with HOP-92 NSCLC (10 µM unless noted). The growth with NCI-H522 lung (10 µM unless noted) is 34.8% (inactive) and 23.3% (inactive); in the assay on A549/ATCC NSCLC (10 µM unless noted), 31% (inactive) and 38.4% (inactive); in the assay with 786-0 renal (10 µM unless noted), 46.9% (inactive) and 45.1% (inactive); with COLO 205 colon (10 µM unless noted) it was 44.5% (inactive) and 76% (inactive).
